EWS-Fli inh = EWS/Fli-driven NR0B1 reporter inhibitors, primary screen, A673 cells, NR0B1 luciferase, luminescence, MLPCN library; viability-normalised; inhibition, % at 12.6 µM; 350,000 compounds, 0.67% hits;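 active = mean inhibition of at least 50% after viability correction, with every replicate also passing that limit; inconclusive = mean reaches 50% but only one of two replicates passes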;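 also: firefly luciferase signal divided by Alamar Blue viability fluorescence both relative to DMSO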
Shn3 3UTR inh = reduction of Shn3 3'UTR firefly luciferase signal, primary screen, Schnurri-3 inhibitor project, cell-based, Clone20 osteoblasts, set 2; Clone20 osteoblast Shn3 3'UTR firefly luciferase, 24 h; inhibition, % at 12.5 µM; 360,000 compounds, 0.52% hits; AID 588674, 2011;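 active = mean inhibition of at least 75% with every replicate also reaching 75%; inconclusive = mean inhibition at least 75% but some replicate below; inactive = mean inhibition below 75%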;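 also: 0% = median of neutral control wells and 100% = pilot-screen positive control compound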
TRPM1 prom inh = inhibitors of MITF-dependent TRPM1 promoter reporter, primary screen, cell-based, SK-MEL-5, single point, luciferase; SK-MEL-5 TRPM1 promoter luciferase, 24 h; inhibition, % at 12.5 µM; 330,000 compounds, 0.83% hits; AID 488899, 2010;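 active = mean inhibition across replicates of 60% or more, whatever share of single replicates reaches that level; inconclusive = some that reach 60%, reason not given; inactive = mean inhibition across replicates below 60%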
LGR2 inh = inhibitors of bursicon-induced LGR2 CRE-luciferase signal, primary screen, cell-based, HEK293, CRE-luciferase reporter, bursicon stimulation; 380,000 compounds, 0.35% hits; inhibition, % at 9.99 µM; Drosophila bursicon receptor LGR2 (rickets); bursicon-stimulated, 4 h;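 active = drop in luminescence signal, shown as inhibition above about 50% in the replicate tests, limit read from the data, passing the limit was not always enough; inconclusive = probably only some replicates passing the limit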;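 also: agonist challenge used bursicon conditioned medium at about half maximal strength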
LMP1 NFkB inh = EBV LMP1-driven NF-kappaB luciferase reporter inhibitors, primary screen, cell-based, luminescence, single point; LMP1-induced NF-kappaB luciferase reporter cells; inhibition, % at 12.5 µM; 350,000 compounds, 0.69% hits; in the data active = inhibition above about 41%; inconclusive = no clear call, values can overlap the other calls;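 also: 0% = neutral control wells and 100% = reference inhibitor control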
PAX8 inh HTS = inhibitors of PAX8-driven TPO luciferase reporter, primary screen, RMG-I cells, single concentration; SteadyGlo, 24 h; inhibition, % at 12.6 µM; 360,000 compounds, 1.2% hits;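 active = mean replicate inhibition at least 60% with every replicate also reaching 60%; inconclusive = only one of the two criteria is met; inactive = mean below 60% and not all replicates reaching 60%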;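 also: luciferase light reporting Pax8 driven TPO promoter activity; plate controls were median of neutral control wells for no effect and mitoxantrone controls for full effect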
Active calls of the source: *; u = inconclusive; x = no result given. Most compounds without a hit are left out; they make up all but 2.2% or so of the library.

SMILES	EWS-Fli inh	Shn3 3UTR inh	TRPM1 prom inh	LGR2 inh	LMP1 NFkB inh	PAX8 inh HTS
COc1cccc(C(=O)O/N=C(\N)c2ccccn2)c1OC	-86	18	27	69*	52*	3
COc1cccc(/C=N/NC(=O)c2ccc3nc[nH]c3c2)c1O	-4	16	5	14	14	-66
CO[C@H]1CN(C)C(=O)c2cc(NC(=O)Nc3ccccc3)ccc2OC[C@H](C)N(C(C)=O)C[C@H]1C	1	x	x	4	x	x
C=CCN=C1NC(CCc2ccccc2)C(C(=O)OC)=C(C)N1Cc1cccc(C(F)(F)F)c1 (stereo unspecified)	27	x	x	62*	x	32
Cc1ccc(-c2c[n+](Cc3cccc(Cl)c3)c3n2CCC3)cc1	17	47	67*	x	6	58
CCCNC(=O)N1C[C@@H](C)[C@@H](OC)CN(C)C(=O)c2ccc(NC(C)=O)cc2OC[C@@H]1C	-9	x	x	4	x	-8
C[C@@H]1CN([C@@H](C)CO)C(=O)c2cccc(NS(=O)(=O)c3ccc(F)cc3)c2O[C@@H]1CN(C)Cc1ccncc1	9	x	x	5	x	19
COCC#Cc1ccc2c(c1)O[C@@H](CN(C)Cc1ccccc1)[C@H](C)CN([C@@H](C)CO)S2(=O)=O	22	x	x	10	x	x
COc1ccc(NC(=O)Nc2ccc3c(c2)CC(=O)N([C@H](C)CO)C[C@@H](C)[C@@H](CN(C)Cc2ccc(Oc4ccccc4)cc2)O3)cc1	21	x	x	-9	x	103*
CC(C)CC#Cc1cnc2c(c1)C(=O)N([C@@H](C)CO)C[C@@H](C)[C@H](CN(C)C(=O)c1ccccc1F)O2	0	x	x	4	x	x
O=[N+]([O-])/C=C\c1ccc(N2CCCC2)c(F)c1	x	48	94*	x	11	x
COc1ccc(NC(=O)N(C)C[C@@H]2OCc3cn(nn3)CCCC(=O)N([C@H](C)CO)C[C@@H]2C)cc1	-2	x	x	1	x	x
COc1cc2c(cc1OC)C(c1ccc(-c3ccc(Cl)cc3Cl)o1)=NCC2	x	18	22	x	4	x
C[C@@H]1CN([C@@H](C)CO)C(=O)c2cc(NC(=O)Nc3ccccc3)ccc2O[C@@H](C)CCCCO[C@H]1CN(C)Cc1ccc(Cl)c(Cl)c1	-7	x	x	x	x	81*
CO[C@H]1CN(C)C(=O)c2ccc(NC(=O)c3ccccc3F)cc2OC[C@H](C)N(CC2CC2)C[C@@H]1C	-4	x	x	-1	x	x
Cc1ccccc1Cn1c(=N)n(CC(=O)c2ccc([N+](=O)[O-])cc2)c2ccccc21	2	-13	66*	x	-26	x
Nc1nc(SCc2ccccc2)c2[nH]cnc2n1	1	16	-8	-11	4	1
C[C@H]1CCCCO[C@H](CN(C)CC2CCCCC2)[C@@H](C)CN([C@@H](C)CO)C(=O)c2cc(NC(=O)Nc3ccccc3)ccc2O1	0	x	x	14	x	69*
CC=Cc1ccc2n(c1=O)C[C@H]1[C@H](CO)[C@@H](C(=O)N[C@@H](C)c3ccccc3)[C@@H]2N1Cc1ccncc1 (mixture of isomers)	-3	x	x	1	x	-8
O=C(c1ccc2c(c1)C(=O)N(CCCO)C2=O)c1ccc2c(c1)C(=O)N(CCCO)C2=O	x	15	2	-15	3	x
C[C@@H]1CN([C@@H](C)CO)C(=O)c2cccc(NC(=O)Nc3ccc(F)cc3)c2O[C@@H]1CN(C)CC1CC1	-2	x	x	-9	x	-8
CCOC(=O)c1cccc(NC(=O)c2ccc3c(c2)OCO3)c1	71*	-33	-53	-61	-20	-107
CC(=O)Nc1cccc(C(=O)/C=C/c2ccc(Br)cc2)c1	18	9	39	60*	4	35
COc1cc(Cn2c3ccc(NC(=O)CCc4ccccc4)cc3c(=O)n2C)ccc1F	54*	26	x	1	x	38
CCOC(=O)N1CCN(Cc2cc(Cl)c3cccnc3c2O)CC1	32	x	x	2	x	78*
N#CCCNC(=O)Cn1c(COc2ccc(Cl)cc2)nc2ccccc21	-9	-1	4	-7	-6	70*
C/C(=N\Nc1nc2ccccc2[nH]1)c1ccc(Cl)s1	-42	-3	3	-21	43*	-24
C[C@H]1CN([C@@H](C)CO)C(=O)Cc2cc(NS(=O)(=O)c3ccc(F)cc3)ccc2O[C@@H]1CN(C)CC1CCCCC1	-3	x	x	9	x	x
C[C@@H]1CN([C@H](C)CO)C(=O)Cc2cc(NC(=O)Nc3ccc(C(F)(F)F)cc3)ccc2O[C@@H]1CN(C)C(=O)Nc1ccc(C(F)(F)F)cc1	-5	x	x	-7	x	-1
COCC(=O)N1CCCCN2[C@H](C1)[C@@H](c1ccc(-c3ccc(C)cc3)cc1)[C@@H]2CO	2	x	x	-24	x	115*
